The record followed here is PubChem BioAssay.

For orientation: inhibition means the relative decrease from the control value, in per cent.

Values without a mark were called inactive. For some assays here: Measured potencies and affinities stand elsewhere. Activity calls are given as the source filed them. Unless noted, the rule behind the calls is not given here.

Assay [1] can be described thus: antimalarial activity against Dd2 strain (AID 2302;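 active = growth inhibition above 50% at the single 2 µM test dose, taken to imply half-maximal potency below 2 µM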;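 note: 0% = DMSO untreated growth and 100% = chloroquine plus artemisinin killed control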). Conditions: P. falciparum Dd2 in RBCs, LDH growth readout, 72 h; at 2 µM; stronger effect = higher value.
The nature of assay [2]: human hepatoma cell viability loss – ATP luminescence, cytotoxicity control for P. falciparum antimalarial project, primary screen (AID 2303;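 active = inhibition above 50%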;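 note: 0% = DMSO wells and 100% = digitonin-killed cells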). The settings on record: HepG2 viability, 24-48 h, at 10 µM, stronger effect = higher value.
Assay [3] deals with L-lactate dehydrogenase (Plasmodium falciparum (isolate CDC / Honduras)) (UniProt Q27743). The assay is described as follows: PfLDH activity inhibition – cell lysate, 3D7 strain, counter-screen for P. falciparum growth inhibition project (AID 2304).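 Note: 0% = vehicle and 100% = reference inhibitor.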 The settings on record: P. falciparum 3D7 crude extract, LDH APAD/NBT absorbance; at 2 µM; stronger effect = higher value.
Chain of L-lactate dehydrogenase (Plasmodium falciparum (isolate CDC / Honduras)) (Q27743 whole entry, looked up): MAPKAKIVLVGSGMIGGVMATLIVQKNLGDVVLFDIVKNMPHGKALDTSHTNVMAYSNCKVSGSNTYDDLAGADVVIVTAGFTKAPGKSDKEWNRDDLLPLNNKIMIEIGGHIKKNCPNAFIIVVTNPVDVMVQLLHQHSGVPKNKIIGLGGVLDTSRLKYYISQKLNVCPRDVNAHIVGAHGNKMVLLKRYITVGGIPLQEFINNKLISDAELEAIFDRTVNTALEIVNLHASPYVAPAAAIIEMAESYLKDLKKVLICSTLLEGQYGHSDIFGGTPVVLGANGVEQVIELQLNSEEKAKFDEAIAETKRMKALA
Assay [4] in a line: inhibition of 3D7 malaria parasite growth – strain 3D7 (AID 2306).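 Note: 0% = DMSO wells and 100% = chloroquine plus artemisinin control wells.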 The settings on record: P. falciparum 3D7 erythrocytic growth, LDH absorbance, 72 h; at 2 µM; stronger effect = higher value.
The target of assay [5] is Calcium-dependent protein kinase 1 (Plasmodium falciparum (isolate 3D7)) (UniProt P62344). The assay is described as follows: PfCDPK1 kinase inhibitors, biochemical, TCAMS library (AID 1159585; cut-off not given, nearly all actives have IC50 up to about 0.98 µM;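 note: inhibitors leave more ATP so luminescence rises with inhibition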). The settings on record: recombinant PfCDPK1, Kinase-Glo ATP depletion luminescence. In general terms: Kinase-Glo measures the ATP left after a reaction by luminescence.
Chain of Calcium-dependent protein kinase 1 (Plasmodium falciparum (isolate 3D7)) (P62344 whole entry, looked up): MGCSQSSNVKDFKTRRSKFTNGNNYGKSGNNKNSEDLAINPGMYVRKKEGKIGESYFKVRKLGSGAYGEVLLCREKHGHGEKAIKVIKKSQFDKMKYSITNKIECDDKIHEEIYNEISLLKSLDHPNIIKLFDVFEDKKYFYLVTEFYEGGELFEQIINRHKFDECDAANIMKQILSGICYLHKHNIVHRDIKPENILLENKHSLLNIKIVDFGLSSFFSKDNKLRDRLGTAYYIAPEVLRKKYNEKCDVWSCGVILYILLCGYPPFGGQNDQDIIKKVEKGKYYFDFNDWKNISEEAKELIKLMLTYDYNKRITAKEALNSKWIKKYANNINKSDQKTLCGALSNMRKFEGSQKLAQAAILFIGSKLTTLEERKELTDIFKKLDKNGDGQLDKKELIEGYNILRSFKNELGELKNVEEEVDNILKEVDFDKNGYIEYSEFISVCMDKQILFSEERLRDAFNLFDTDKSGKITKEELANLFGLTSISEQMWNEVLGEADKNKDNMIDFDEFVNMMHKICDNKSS
Assay [6] has as its target Protein kinase 7 (PK7), Plasmodium falciparum 3D7 (PF3D7_0213400) (UniProt Q7YTF7). Put plainly: inhibition of Plasmodium PK7 catalytic activity – biochemical, TCAMS antimalarial set, Kinase-Glo luminescence (AID 1159587). Conditions: recombinant PfPK7, Kinase-Glo ATP depletion luminescence.
Assay [7] has as its target Calcium-dependent protein kinase 4 (Plasmodium falciparum (isolate 3D7)) (UniProt Q8IBS5). Put plainly: PfCDPK4 kinase inhibitors, biochemical, TCAMS library (AID 1159588; cut-off not given, nearly all actives have IC50 up to about 0.91 µM). The settings on record: recombinant PfCDPK4, Kinase-Glo ATP depletion luminescence.
The target in assay [8] is Plasmodium falciparum protein kinase 6 (PK6, PF3D7_1337100) (UniProt Q8IDW1). The assay is described as follows: PfPK6 kinase inhibitors, biochemical, TCAMS library (AID 1159586). The settings on record: recombinant PfPK6, Kinase-Glo ATP depletion luminescence.
Chain of Plasmodium falciparum protein kinase 6 (PK6, PF3D7_1337100) (Q8IDW1 1-305): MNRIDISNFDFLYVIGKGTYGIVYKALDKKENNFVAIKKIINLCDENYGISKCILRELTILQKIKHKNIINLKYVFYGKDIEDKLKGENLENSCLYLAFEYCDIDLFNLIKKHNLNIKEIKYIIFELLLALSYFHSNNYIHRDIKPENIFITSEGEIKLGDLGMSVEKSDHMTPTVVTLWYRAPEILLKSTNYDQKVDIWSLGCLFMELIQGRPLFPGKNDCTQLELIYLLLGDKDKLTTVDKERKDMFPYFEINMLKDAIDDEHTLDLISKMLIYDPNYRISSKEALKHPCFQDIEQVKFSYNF

Chain of Calcium-dependent protein kinase 4 (Plasmodium falciparum (isolate 3D7)) (Q8IBS5 whole entry, looked up): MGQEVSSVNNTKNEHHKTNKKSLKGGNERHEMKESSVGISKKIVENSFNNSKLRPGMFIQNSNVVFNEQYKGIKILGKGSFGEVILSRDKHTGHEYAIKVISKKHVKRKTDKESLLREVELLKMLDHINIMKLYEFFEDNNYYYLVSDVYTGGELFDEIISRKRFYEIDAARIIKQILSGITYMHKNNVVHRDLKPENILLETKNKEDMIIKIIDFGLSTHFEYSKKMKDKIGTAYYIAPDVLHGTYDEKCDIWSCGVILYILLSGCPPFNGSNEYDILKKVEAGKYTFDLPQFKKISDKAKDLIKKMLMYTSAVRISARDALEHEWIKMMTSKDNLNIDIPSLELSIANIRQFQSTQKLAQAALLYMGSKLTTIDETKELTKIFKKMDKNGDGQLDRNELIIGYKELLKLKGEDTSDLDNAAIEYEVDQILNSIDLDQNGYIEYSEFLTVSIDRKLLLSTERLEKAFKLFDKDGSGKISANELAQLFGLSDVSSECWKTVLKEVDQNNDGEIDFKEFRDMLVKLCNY
Chain of Protein kinase 7 (PK7), Plasmodium falciparum 3D7 (PF3D7_0213400) (Q7YTF7 1-343): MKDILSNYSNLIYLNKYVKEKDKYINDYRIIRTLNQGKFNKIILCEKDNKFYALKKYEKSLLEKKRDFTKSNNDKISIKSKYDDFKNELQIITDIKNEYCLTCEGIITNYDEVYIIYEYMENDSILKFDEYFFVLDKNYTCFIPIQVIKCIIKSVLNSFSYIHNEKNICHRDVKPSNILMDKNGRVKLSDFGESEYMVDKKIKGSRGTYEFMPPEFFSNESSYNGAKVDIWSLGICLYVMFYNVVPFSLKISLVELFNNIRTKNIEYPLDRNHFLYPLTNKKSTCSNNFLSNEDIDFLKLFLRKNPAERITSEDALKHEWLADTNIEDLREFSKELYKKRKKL

In the case of `CC(=O)Nc1ccc(Nc2ncc([N+](=O)[O-])c(Nc3ccccc3C(N)=O)n2)cc1`, the growth inhibition is 97% (active) in assay [1] and 98% (active) in assay [4]. Besides, the inhibition in assay [2] was 42%; in assay [3], 2%. The outcome in assay [5], in assay [6] and in assay [7] was inactive.

Regarding `COc1cccc(-n2ncc3c(N/N=C/c4ccc(CN(C)CCN(C)C)cc4)ncnc32)c1`, the growth inhibition is 91% (active) in assay [1] and 100% (active) in assay [4]. In addition, the inhibition in assay [2] was 29%; in assay [3] it was -2%. Moreover, the outcome in assay [5], in assay [6] and in assay [7] was inactive.

Regarding `Cn1cnc2c(Nc3ccncc3)nc(-c3ccc4c(c3)OCO4)nc21`, the growth inhibition was 2% in assay [1] and 96% (active) in assay [4]. Besides, the inhibition is 19% in assay [2] and -1% in assay [3]. Besides, the result in assay [5], in assay [6] and in assay [7] was inactive.

For the molecule `CCN(CC)CCNc1nccc(N(C)c2ccc(NC(=O)Nc3cc(C(F)(F)F)ccc3F)cc2)n1`, the growth inhibition in assay [1] was 25%; in assay [4] it was 97% (active). The inhibition is 74% (active) in assay [2] and 1% in assay [3]. Further, the outcome in assay [5], in assay [6] and in assay [7] was inactive.

Take `CC(C)(CNCc1ccc(Cl)cc1)c1nc(-c2ccc(Cl)c(O)c2)c(-c2ccncc2)[nH]1`: the figures for the growth inhibition in assay [1] and in assay [4] were 98% (active) and 101% (active), respectively. The inhibition was 86% (active) in assay [2] and 5% in assay [3]. For the same molecule, the outcome in assay [8], in assay [6] and in assay [7] was inactive.

As to `CN1CCC(NC(=O)c2cccc(Nc3cc(Nc4cccc(Br)c4)ncn3)c2)CC1`, the growth inhibition in assay [1] is 6%; in assay [4], 94% (active). Moreover, the values for the inhibition in assay [2] and in assay [3] were 25% and 1%, respectively. Moreover, the outcome in assay [5], in assay [6] and in assay [7] was inactive.

As to `COc1ccc(-c2cnn3ccc(Nc4cc(OC)c(OC)c(OC)c4)nc23)cc1OC`, the growth inhibition in assay [1] was 100% (active); in assay [4], 98% (active). For the same molecule, the inhibition in assay [2] was 57% (active); in assay [3] it was -4%. In addition, the result in assay [8], in assay [6] and in assay [7] was inactive.

As for `CN(c1ccc2c(c1)nc(NCc1ccccc1)n2C)c1ccnc(Nc2ccc(CS(C)(=O)=O)cc2)n1`, the values for the growth inhibition in assay [1] and in assay [4] were 69% (active) and 94% (active), respectively. The inhibition is 61% (active) in assay [2] and 4% in assay [3]. Further, the result in assay [5], in assay [6] and in assay [7] was inactive.

Turning to `CN1CCN(Cc2cccc(Nc3nccc(Nc4ccc(Oc5ccccc5)cc4)n3)c2)CC1`, the results for the growth inhibition in assay [1] and in assay [4] were 80% (active) and 97% (active), respectively. In addition, the results for the inhibition in assay [2] and in assay [3] were 30% and 2%, respectively. Moreover, the result in assay [8], in assay [6] and in assay [7] was inactive.

`Clc1ccc(-c2cnc3ccc(NCCc4cccnc4)nn23)cc1`: the figures for the growth inhibition in assay [1] and in assay [4] were 32% and 97% (active), respectively. Moreover, the values for the inhibition in assay [2] and in assay [3] were 34% and -4%, respectively. Moreover, the result in assay [8], in assay [6] and in assay [7] was inactive.

Consider `NS(=O)(=O)c1cccc(Nc2nccc(-c3cnn4ncccc34)n2)c1`, for which the growth inhibition in assay [1] and in assay [4] was 89% (active) each time. Moreover, the inhibition is 39% in assay [2] and 0% in assay [3]. Also, the result in assay [5], in assay [6] and in assay [7] was inactive.

Take `CN1CCN(Cc2ccc(-c3ccc4c(Nc5cc(O)c(Cl)cc5F)ccnc4c3)o2)CC1`: the growth inhibition was 99% (active) in assay [1] and 100% (active) in assay [4]. The results for the inhibition in assay [2] and in assay [3] were 2% and -4%, respectively. In addition, the outcome in assay [8], in assay [6] and in assay [7] was inactive.

With `N#Cc1cnc(Nc2ccc(Oc3ccccc3)cc2)nc1Nc1cccc(S(N)(=O)=O)c1`, the growth inhibition in assay [1] was 86% (active); in assay [4], 96% (active). Besides, the inhibition was 74% (active) in assay [2] and 3% in assay [3]. Moreover, the result in assay [5], in assay [6] and in assay [7] was inactive.

On to `Nc1ncc(-c2cccc(F)c2)cc1-c1nc2ccc(F)cc2[nH]1`, for which the growth inhibition in assay [1] is 88% (active); in assay [4] it was 100% (active). For the same molecule, the inhibition was 54% (active) in assay [2] and -3% in assay [3]. For the same molecule, the result in assay [5], in assay [6] and in assay [7] was inactive.

For `CN(c1ccc(NC(=O)Nc2cc(C(F)(F)F)ccc2F)cc1)c1ccnc(NCCN2CCOCC2)n1`, the growth inhibition was 73% (active) in assay [1] and 97% (active) in assay [4]. Moreover, the inhibition in assay [2] is 67% (active); in assay [3] it was -2%. Further, the outcome in assay [5], in assay [6] and in assay [7] was inactive.

On to `CCN(CC)CCCNc1nccc(N(C)c2ccc(NC(=O)Nc3cc(C(F)(F)F)ccc3F)cc2)n1`, for which the growth inhibition in assay [1] was 19%; in assay [4], 94% (active). In addition, the inhibition in assay [2] was 96% (active); in assay [3] it was -6%. Also, the result in assay [5], in assay [6] and in assay [7] was inactive.

With `Cc1cc(Nc2nc(Nc3cccc(Cl)c3)nc3ccccc23)n[nH]1`, the growth inhibition in assay [1] was 95% (active); in assay [4] it was 103% (active). Moreover, the inhibition was 9% in assay [2] and -2% in assay [3]. Besides, the result in assay [5], in assay [6] and in assay [7] was inactive.

As to `N=C(N)c1ccc(Nc2nccc(Nc3nc(-c4ccccc4)cs3)n2)cc1`, the growth inhibition is 75% (active) in assay [1] and 96% (active) in assay [4]. The figures for the inhibition in assay [2] and in assay [3] were 13% and -8%, respectively. Further, the outcome in assay [5], in assay [6] and in assay [7] was inactive.

On to `CS(=O)(=O)Cc1ccc(Nc2ncc(Cl)c(Nc3cccnc3C(N)=O)n2)cc1`, for which the growth inhibition in assay [1] and in assay [4] was 97% (active) in each case. Besides, the inhibition was 54% (active) in assay [2] and -4% in assay [3]. Further, the result in assay [5], in assay [6] and in assay [7] was inactive.

In the case of `Cc1ccc(S(=O)(=O)Nc2ccc(Nc3nccc(Nc4cccc5[nH]ncc45)n3)cc2)cc1`, the growth inhibition is 5% in assay [1] and 90% (active) in assay [4]. Further, the figures for the inhibition in assay [2] and in assay [3] were 57% (active) and 6%, respectively. Besides, the result in assay [5], in assay [6] and in assay [7] was inactive.

`O=C(Nc1cccc(-c2nn3ccccc3c2-c2ccnc(Nc3ccc(-c4ccn[nH]4)cc3)n2)c1)c1c(F)cccc1F`: the result in assay [8] and in assay [6] was inactive.

With `O=C(Cc1ccc(Nc2nccc(Nc3cccc4[nH]ncc34)n2)cc1)Nc1ccc(C(F)(F)F)cc1`, the values for the growth inhibition in assay [1] and in assay [4] were 69% (active) and 100% (active), respectively. Moreover, the inhibition is 12% in assay [2] and -6% in assay [3]. Moreover, the outcome in assay [5], in assay [6] and in assay [7] was inactive.
